Shiga inhibitor: inhibitors of Shiga toxin in Vero cells; actives 9.2% (n = 290,000); inhibition, % at 38.7 µM; Vero cells, Shiga toxin protein synthesis inhibition reporter; AID 2315; in the data active = inhibition mostly above about 28%, no sharp cut-off; inactive = mostly below about 43%; note: 0% is about no effect
AMA1 RON2 block: inhibitors of Plasmodium falciparum AMA1-RON2 interaction; AlphaScreen AMA1-biotinylated RON2 peptide binding; Potency, µM (top dose mostly 58.2 µM), for inactives: top-dose activity change, negative = inhibition, actives largely listed as inhibitors; actives 0.2% (n = 360,000);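 note: potency is the fitted concentration of half-maximal effect; 0% = vehicle wells and -100% = peptide control; nearly all actives have a fitted effect of over 45% in size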
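AMA1 (3D7) with his tag at 25 nM final met compounds first, then biotinylated RON2 peptide at 25 nM; detection used donor plus acceptor beads, 10 µg/mL apiece, read by AlphaScreen after 30 min at room temperature.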
HCV inh: HCV inhibition | Huh7.5.1 HCVcc-Cre infection, luciferase reporter, 44 h | Potency, µM (doses to about 41.8 µM), without a hit: at the highest dose activity change, negative = inhibition, hits mostly inhibitors | actives 3.4% (n = 340,000) | AID 651820; note: potency is the fitted concentration of half-maximal effect; % is set by controls: 0 for no effect and ±100 for the full control effect
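Infectious HCV cell culture screen: compound-treated cells (1,000/well, pre-plated 4 h) are infected with HCVcc-Cre at roughly 0.5 moi and grown 44 h. Infection is quantified by luciferase signal after 15 min substrate incubation at room temperature.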
Pf growth 96h: P. falciparum growth inhibition at 96 hour, primary screen for plastid delayed-death inhibitors | P. falciparum luciferase reporter growth, 96 h | Potency, µM (titrated, usually from 28.7 µM), for the others: at the highest dose activity change, negative = inhibition, most hits filed as inhibitors | actives 6.9% (n = 320,000) | AID 504834; note: potency is the fitted concentration of half-maximal effect; % is set by controls: 0 for no effect and ±100 for the full control effect
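Plates of compound plus infected erythrocytes (2% hematocrit, 0.05% parasitemia final) incubate 96 hours, 37 C, 5% CO2. Detection reagent added; reduced luminescence from the parasites' luciferase reporter flags inhibition.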
Pf growth 48h: P. falciparum growth inhibition at 48 hours (one generation); P. falciparum luciferase growth in erythrocytes, 48 h; actives 5.9% (n = 310,000); Potency, µM (highest dose often 28.7 µM), inactives show top-dose activity change, negative = inhibition, actives largely listed as inhibitors; note: potency is the fitted concentration of half-maximal effect; % is set by controls: 0 for no effect and ±100 for the full control effect
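Luciferase-expressing P. falciparum in infected erythrocytes (2% hematocrit, 0.1% parasitemia final) in RPMI 1640/0.5% Albumax were exposed to compound for 48 hours at 37 C, 5% CO2; growth read as luminescence.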
Cycloheximide cs: counter-screen for Shiga toxin inhibitors: cycloheximide protein synthesis inhibition | cell reporter, cycloheximide protein synthesis inhibition counterscreen | max response, % | actives 12% (n = 300,000) | AID 2314; in the data active = max response mostly above about 13%, no sharp cut-off; inactive = mostly below about 14%; note: read at 38.3 µM for the half of the compounds with a filed dose; 0% is about no effect
* hit, by the source's call; i = inactive; ? = inconclusive; . = no result given; + = active, no number; [ ] = another dose, or the depositor's remark. An excerpt weighted towards active compounds, which were near 21% of everything screened. Unless noted, calls come from the whole dose curve; as a rule, active = well fitted curve in the direction sought with a large enough effect; inconclusive = small, poorly fitted or top-dose-only effect, or another doubt; inactive = no such curve, though single readings can be large; an effect the other way counts as inactive or inconclusive.

SMILES | Shiga inhibitor | AMA1 RON2 block | HCV inh | Pf growth 96h | Pf growth 48h | Cycloheximide cs
C[C@@H]1CN([C@H](C)CO)C(=O)CCCn2cc(nn2)CO[C@H]1CN(C)C(=O)c1ccccc1 | . | 14.3% | . | . | . | .
Cc1cccc(CSc2nnc(-c3ccccn3)n2N)c1 | 35.7 | -25.7% | 6.5% | ? | 32.9% | 17.7*
Cc1cc2nc(-c3cccc(Br)c3)c(CC3CCCCC3)n2c(C)c1Br | . | 1.8% | . | . | . | .
CCCCCCCC/C=C/CCCCCCCC(=O)NCCOP(=O)(O)O | -1.1 | . | . | . | . | -4.8
CN(c1ccccc1)S(=O)(=O)c1cccc(NC(=O)c2cc(=O)c3ccccc3o2)c1 | 14.6 | -21.2% | 11.2µM* | 10.4µM* | ? | 0.7
O=Cc1ccc(OCc2nnc(-c3ccccc3Br)o2)cc1 | 57.4* | 1.9% | 18.0% | 16.8% | 8.8% | 21.2
CC(C)c1ccccc1NC(=S)N1CCN(S(=O)(=O)c2cccs2)CC1 | -4.8 | -4.3% | -8.1% | 5.22µM* | ? | 7.3
O=C(NCC1CCCO1)c1cncc(Br)c1 (stereo unspecified) | -8.7 | -4.8% | 12.2% | 25.1% | ? | -0.8
COC(=O)C1=C(NC(=O)c2cccc(OC)c2)CCS1 | -3.7 | 11.5% | -14.0% | 4.15µM* | 20.3% | -1.7
Cc1ccc(S(=O)(=O)N2C[C@H]3C(=O)C[C@@H](c4ccc(Cl)cc4)N(S(=O)(=O)c4ccccc4C)[C@H]3C[C@H]2c2ccc(Cl)cc2)cc1 | . | 1.6% | . | . | . | .
Cc1noc(C)c1-c1ccc2ncnc(NCc3ccc(C(F)(F)F)o3)c2c1 | 15.9 | . | . | . | . | 12.5
Fc1ccc(-c2nc3c4ccccc4ccn3c2Cc2ccsc2)cc1 | . | 39.0% | . | . | . | .
O=C(CCCN1C(=O)CCC1=O)Nc1ccc2c(c1)OCO2 | 52.8* | 3.2% | 8.6% | -3.3% | 26.7% | 11.3
COCCCNC(=O)c1ccc(N(C)S(=O)(=O)c2ccc(OC)cc2)cc1 | -3.3 | -6.7% | 19.4% | 1.9% | 7.4% | 1.1
CC(=O)NC(C)(c1ccccc1)c1nc(-c2cncnc2)cs1 (stereo unspecified) | . | 2.1% | . | . | . | .
O=C(c1ccc(S(=O)(=O)Cc2cc(F)ccc2F)c([N+](=O)[O-])c1)N1CCCCC1 | -13.7 | -4.2% | 2.3% | 71.5% | 14.7µM* | 3.8
COc1ccc(/C=N/n2nnnc2N)c(OC)c1 | 28.4* | 4.5% | ? | 91.6% | 59.0% | 22.8*
OCCNCc1c(OCc2ccc(Cl)cc2)ccc2ccccc12 | -3.0 | -9.4% | 11.2µM* | -18.3% | 0.0%[0.00184 µM] | -7.5
O=C(c1cccnc1)N1N=C(c2cccs2)CC1c1ccc(F)cc1 (stereo unspecified) | -12.0 | 7.8% | -19.7% | 9.4% | 0.0% | -2.6
CCOc1ccc(OCC)c(NC(=O)C2CCN(S(=O)(=O)c3cccc4nonc34)CC2)c1 | -14.9 | 27.2% | 20.1% | 13.1µM* | . | -2.1
COc1cc(C)ccc1OCCOCCOc1cc(C)c(C)cc1Br | 11.2 | 55.2% | ? | 37.8% | -13.5% | -2.3
COc1ccc(NC(=O)c2c(-c3ccccc3Cl)noc2C)c(OC)c1 | 16.6 | 2.2% | -29.2% | -0.3% | 2.62µM* | -2.8
Nc1nnc(Cc2ccccc2F)s1 | -10.0 | -8.6% | -2.5% | i | 27.0% | 1.8
O=C(c1ccccc1F)N1CCN(S(=O)(=O)c2ccc(S(=O)(=O)N3CCCCCC3)cc2)CC1 | 4.1 | -9.2% | 3.8% | -4.2% | 11.7µM* | -1.6
N#CC(C#N)=C(Nc1ccc(F)cc1)SCc1cccc(Br)c1 | -8.2 | -0.9%[11.6 µM] | 5.01µM* | ? | ? | -2.9
SMILES | Shiga inhibitor | AMA1 RON2 block | HCV inh | Pf growth 96h | Pf growth 48h | Cycloheximide cs
CCCSCCCNC(=O)c1ccc(NC(=O)C2=CSCCO2)cc1 | 67.3* | -0.5% | -3.7% | ? | 4.4% | 11.0
COc1ccccc1Nc1c2ccccc2nc2ccccc12 | -2.9 | -2.7% | 10µM* | 2.33µM* | 7.38µM* | -1.8
COc1ccc(CNC(=O)CSc2ccsc2[N+](=O)[O-])cc1 | 84.1* | -4.7% | -3.1% | -19.4% | ? | 34.2*
CCOc1ccc(S(=O)(=O)Nc2cccc(C(=O)NCC3CCCO3)c2)cc1 (stereo unspecified) | . | 0.0% | ? | 0.7% | -6.0% | .
CCN(CC)S(=O)(=O)c1cc(NC(=O)CNc2cccc(S(=O)(=O)N3CCCC3)c2)ccc1C | . | -12.5% | 0.562µM* | ? | 11.7µM* | .
COc1ccc(C2CN=NC2C(=O)c2ccccc2)cc1 (stereo unspecified) | 25.6* | -9.3% | -25.8% | 9.28µM* | 14.7µM* | 20.5*
O=C(CC(c1ccc(F)cc1)c1ccco1)Nc1nccs1 (stereo unspecified) | -4.4 | -6.9% | -24.7% | -23.2% | ? | 8.5
O=C(CNC(=O)c1cccs1)OCc1c(F)cccc1Cl | 103.0* | 5.3% | 7.7% | 3.7% | 3.6% | 48.4*
CCCCCCCCCCOc1cc(OCCCCCCCCCC)cc(N(CC(=O)O)CC(=O)O)c1 | 20.0 | . | . | . | . | -6.4
COc1ccc(OC)c(CN2C(=O)CSCC2(C)C(=O)Nc2c(C)cccc2C)c1 (stereo unspecified) | . | -1.9% | . | . | . | .
COc1cccc(/C=N/NC(=O)c2c(-c3ccccc3)noc2C)c1O | -8.1 | 81.9% | ? | ? | 5.86µM* | -0.8
Oc1ccc(Br)cc1/C=N/N1CCN(Cc2ccccc2)CC1 | 2.7 | ? | 2.6% | 38.7% | 19.5% | -2.6
COc1ccc2[nH]cc(CCNC(=S)NCCc3ccccc3)c2c1 | 12.6 | -0.5% | ? | 44.7%[5.75 µM] | 4.9% | -0.4
CN(C)NC(=O)c1ccsc1NC(=O)c1ccc(S(=O)(=O)N2CCCC2)cc1 | -10.9 | 38.9% | 21.8% | 5.22µM* | 11.7µM* | 1.1
COC(=O)c1ccc(N2C(=O)CC(N(C)Cc3ccccc3)C2=O)cc1 (stereo unspecified) | -11.1 | -3.8% | 2.4% | 0.294µM* | 14.0% | 1.4
CCCCCCCCCC[n+]1cccc([C@@H]2CCCN2C)c1 | 15.6 | . | . | . | . | -6.0
Cc1ccc(S(=O)(=O)N2CCN(c3ccnc4cc(Cl)ccc34)CC2)cc1C | -4.6 | -3.5% | -8.0% | 8.1% | ? | 0.9
COc1ccc(N2C(=O)c3ccccc3NC2c2ccc(OC)c(CSc3ccccn3)c2)cc1 (stereo unspecified) | 75.7 | -1.4% | -14.5% | 146.3% | 116.7% | 56.1*

Screening data (PubChem BioAssay)
